From PubChem BioAssay AID651793 (National Center for Advancing Translational Sciences (NCATS), 2012) come the findings set out here.

Records with an inconclusive call do not appear. Entries that show only a call come without a potency. Calls of active or inactive are those of the source. The call rests on the fitted dose curve; in most records, active means well fitted inhibition curve with a large enough effect; inconclusive means small, poorly fitted or top-dose-only effect; inactive means flat fitted curve, though single readings scatter.

The assay in a line: InCell qHTS Assay for Inhibitors of the mTORC1 Signaling Pathway in WT MEF Cells: Hit Validation. An excerpt: The mammalian target of rapamycin (mTOR) is an intracellular serine/threonine kinase Aberrant regulation of mTOR signaling plays a causative role in a number of human diseases, including cancer, benign tumors such as lymphangioleiomyomatosis (LAM) and Tuberous Sclerosis Complex (TSC), and metabolic diseases such as diabetes and obesity. This project aims to identify inhibitors of ribosomal protein S6 (rpS6) phosphorylation. The phosphorylation of rpS6 is a key event downstream of mTOR activation. The assay uses a phospho-specific antibody of phospho-rpS6 to detect inhibitors of mTOR activation. […]
For quantitative high throughput analysis of mTORC1 signaling, we developed a cell-based assay for immuno-fluorescence based detection of rpS6 phosphorylation on the Acumen Explorer that will be used a platform for the primary small molecule screen. […] The fluorescence emission from the Alexa-488 conjugated rpS6 phospho-235/236 antibody staining is selected using a […] band pass filter. Fluorescence emission from the PI stain is selected using a 575-640 nm band pass filter. The normalized phospho-S6 staining is calculated as the ratio of the integrated Alexa 488 intensity divided by the integrated PI intensity for the single concentration rapamycin control (7.5 nM) and DMSO columns. […]
For orientation: Quantitative high-throughput screening tests each substance at several concentrations.

Take `Cn1cc(C2=C(c3cn(C4CCN(Cc5ccccn5)CC4)c4ccccc34)C(=O)NC2=O)c2ccccc21`: the Potency entry was “inactive”. As for `CCOc1ccc(NC(=O)c2cc3c(C)nn(-c4ccccc4)c3s2)cc1`, the Potency was 17.9 µM (active).
